Assay results as given in PubChem BioAssay AID1159580 (chemical genetic matrix, 2015).
Hit rate of the full screen: of about 5,500 compounds, about 2,000 (36%) were called active. About 18% were inconclusive and are not listed. No stated cut-off is given here; in the data, active means normalized growth mostly below about 0.91 (no sharp cut-off); inconclusive means no clear call, values can overlap the other calls; inactive means mostly above about 0.92. The list shows a part of the results.

Experiment: chemical genetic growth profiling, strain panel (AID 1159580);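 further: tested at 20 µM; growth read once vehicle control cultures reached saturation at 30 °C; 1 = growth at the plate median or of vehicle wells; lower values mean less growth of the strain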
Settings: growth OD

Measured: normalized growth

COC1C(O)C(O)C(O)[C@@H](O)C1O (some centres undefined)
inactive: S. cerevisiae deletion strains, locus YJR066W, strain TOR1, active compounds read low 0.926 | S. cerevisiae deletion strains, locus YJR075W, strain HOC1, active compounds read low 1.01 | S. cerevisiae deletion strains, locus YKL009W, strain mrt4, active compounds read low 1.1 | S. cerevisiae deletion strains, locus YKL068W, active compounds read low 1.01 | S. cerevisiae deletion strains, locus YKL085W, strain MDH1 (second series), active compounds read low 1.02 | S. cerevisiae deletion strains, locus YKL085W, strain MDH1, active compounds read low 1.02 | S. cerevisiae deletion strains, locus YKL160W, strain elf1, active compounds read low 0.968 | S. cerevisiae deletion strains, locus YKL190W, strain CNB1, active compounds read low 1.01 | S. cerevisiae deletion strains, locus YKR001C, strain vps1, active compounds read low 1.05 | S. cerevisiae deletion strains, locus YKR026C, strain gcn3, active compounds read low 0.978 | S. cerevisiae deletion strains, locus YKR091W, strain srl3, active compounds read low 0.972 | S. cerevisiae deletion strains, locus YLL001W, strain dnm1, active compounds read low 0.944 | S. cerevisiae deletion strains, locus YLL026W, active compounds read low 0.992 | S. cerevisiae deletion strains, locus YLL041C, strain sdh2, active compounds read low 0.978 | S. cerevisiae deletion strains, locus YLR027C, strain aat2, active compounds read low 0.969 | S. cerevisiae deletion strains, locus YLR039C, strain RIC1, active compounds read low 1.07 | S. cerevisiae deletion strains, locus YLR058C, strain SHM2, active compounds read low 1.01 | S. cerevisiae deletion strains, locus YLR102C, strain apc9, active compounds read low 1.02 | S. cerevisiae deletion strains, locus YLR113W, strain HOG1, active compounds read low 0.97 | S. cerevisiae deletion strains, locus YLR221C, strain rsa3, active compounds read low 0.965 | S. cerevisiae deletion strains, locus YLR258W, strain gsy2, active compounds read low 0.979 | S. cerevisiae deletion strains, locus YLR262C, strain YPT6 (second series), active compounds read low 0.971 | S. cerevisiae deletion strains, locus YLR262C, strain YPT6, active compounds read low 1.03 | S. cerevisiae deletion strains, locus YLR268W, strain sec22, active compounds read low 1.05 | S. cerevisiae deletion strains, locus YLR320W, strain mms22, active compounds read low 0.963 | S. cerevisiae deletion strains, locus YLR330W, strain CHS5, active compounds read low 1.01 | S. cerevisiae deletion strains, locus YLR342W, strain FKS1 (second series), active compounds read low 1.08 | S. cerevisiae deletion strains, locus YLR342W, strain FKS1, active compounds read low 0.973 | S. cerevisiae deletion strains, locus YLR357W, strain rsc2, active compounds read low 0.959 | S. cerevisiae deletion strains, locus YLR370C, strain arc18, active compounds read low 0.971 | S. cerevisiae deletion strains, locus YLR371W, strain rom2, active compounds read low 1.02 | S. cerevisiae deletion strains, locus YLR384C, strain iki3, active compounds read low 0.96 | S. cerevisiae deletion strains, locus YLR418C, strain cdc73, active compounds read low 1.06 | S. cerevisiae deletion strains, locus YML016C, strain PPZ1, active compounds read low 1.01 | S. cerevisiae deletion strains, locus YML032C, strain rad52, active compounds read low 1.04 | S. cerevisiae deletion strains, locus YML120C, strain ndi1, active compounds read low 0.97 | S. cerevisiae deletion strains, locus YML124C, strain tub3, active compounds read low 1.02 | S. cerevisiae deletion strains, locus YMR058W, strain fet3, active compounds read low 0.973 | S. cerevisiae deletion strains, locus YMR078C, strain ctf18, active compounds read low 1.01 | S. cerevisiae deletion strains, locus YMR125W, strain sto1, active compounds read low 0.958 | S. cerevisiae deletion strains, locus YMR129W, active compounds read low 0.976 | S. cerevisiae deletion strains, locus YMR205C, strain PFK2, active compounds read low 0.966 | S. cerevisiae deletion strains, locus YMR223W, strain ubp8, active compounds read low 1 | S. cerevisiae deletion strains, locus YMR231W, strain pep5, active compounds read low 0.971 | S. cerevisiae deletion strains, locus YMR263W, strain SAP30, active compounds read low 0.997 | S. cerevisiae deletion strains, locus YMR307W, strain GAS1, active compounds read low 1.05 | S. cerevisiae deletion strains, locus YNL067W, strain RPL9B, active compounds read low 0.998 | S. cerevisiae deletion strains, locus YNL071W, strain lat1, active compounds read low 0.973 | S. cerevisiae deletion strains, locus YNL128W, strain TEP1, active compounds read low 1.03 | S. cerevisiae deletion strains, locus YNL183C, strain NPR1, active compounds read low 0.962 | S. cerevisiae deletion strains, locus YNL209W, strain ssb2, active compounds read low 0.987 | S. cerevisiae deletion strains, locus YNL233W, strain BNI4, active compounds read low 1.01 | S. cerevisiae deletion strains, locus YNL248C, strain rpa49, active compounds read low 0.976 | S. cerevisiae deletion strains, locus YNL250W, strain rad50, active compounds read low 1.02 | S. cerevisiae deletion strains, locus YNL271C, strain bni1, active compounds read low 1.01 | S. cerevisiae deletion strains, locus YNL298W, strain CLA4, active compounds read low 1.03 | S. cerevisiae deletion strains, locus YNL307C, strain MCK1, active compounds read low 1.02 | S. cerevisiae deletion strains, locus YNL322C, strain KRE1 (second series), active compounds read low 0.97 | S. cerevisiae deletion strains, locus YNR049C, strain mso1, active compounds read low 0.979 | S. cerevisiae deletion strains, locus YNR052C, strain pop2, active compounds read low 1.01 | S. cerevisiae deletion strains, locus YOL012C, strain htz1 1.17 | S. cerevisiae deletion strains, locus YOL147C, strain pex11, active compounds read low 1.01 | S. cerevisiae deletion strains, locus YOR001W, strain rrp6, active compounds read low 0.995 | S. cerevisiae deletion strains, locus YOR061W, strain CKA2, active compounds read low 1.02 | S. cerevisiae deletion strains, locus YOR069W, strain VPS5, active compounds read low 1.01 | S. cerevisiae deletion strains, locus YOR070C, strain gyp1, active compounds read low 1 | S. cerevisiae deletion strains, locus YOR080W, strain dia2, active compounds read low 0.979 | S. cerevisiae deletion strains, locus YOR083W, strain WHI5, active compounds read low 0.964 | S. cerevisiae deletion strains, locus YOR106W, strain vam3, active compounds read low 0.96 | S. cerevisiae deletion strains, locus YOR136W, strain idh2, active compounds read low 1.03 | S. cerevisiae deletion strains, locus YOR144C, strain elg1, active compounds read low 1.01 | S. cerevisiae deletion strains, locus YOR184W, strain ser1, active compounds read low 1.03 | S. cerevisiae deletion strains, locus YOR231W, strain MKK1, active compounds read low 0.977 | S. cerevisiae deletion strains, locus YOR265W, strain rbl2, active compounds read low 0.989 | S. cerevisiae deletion strains, locus YOR270C, strain vph1, active compounds read low 0.985 | S. cerevisiae deletion strains, locus YOR290C, strain snf2, active compounds read low 0.913 | S. cerevisiae deletion strains, locus YOR316C, strain cot1, active compounds read low 1.02 | S. cerevisiae deletion strains, locus YPL051W, strain arl3, active compounds read low 0.97 | S. cerevisiae deletion strains, locus YPL055C, strain LGE1, active compounds read low 1.02 | S. cerevisiae deletion strains, locus YPL078C, strain atp4, active compounds read low 0.965 | S. cerevisiae deletion strains, locus YPL106C, strain sse1, active compounds read low 0.949 | S. cerevisiae deletion strains, locus YPL240C, strain hsp82, active compounds read low 0.986 | S. cerevisiae deletion strains, locus YPL256C, strain CLN2, active compounds read low 0.93 | S. cerevisiae deletion strains, locus YPR119W, strain clb2, active compounds read low 1.02 | S. cerevisiae deletion strains, locus YPR141C, strain kar3, active compounds read low 1.03 | S. cerevisiae deletion strains, locus YPR163C, strain tif3, active compounds read low 1.02 | S. cerevisiae deletion strains, locus YPR167C, strain met16, active compounds read low 1.05 | S. cerevisiae deletion strains, strain wtn01, active compounds read low 1.06 | S. cerevisiae strains, strain wild type, active compounds read low 1.01
